From PubChem BioAssay
Active and inactive are the calls of the source. Unless noted, no rule for the calls is given here.

Legend:
[1] = anti-His antibody binders, primary screen, artefact control for SMM control protein annotation, biochemical, small-molecule microarray, 635 nm fluorescence (AID 1128); conditions: anti-His Alexa647 antibody binding, higher = more signal;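 also: score merges feature fluorescence with signal-to-noise for each printed compound spot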
[2] = test system: Human papillomavirus type 1a E7 protein (residues 1-88); test: HPV1a E7 small-molecule binders, primary screen, biochemical, small-molecule microarray, residues 1-88, 635 nm (AID 1129); conditions: small-molecule microarray binding, fluorescence 635 nm; higher = more signal
[3] = target: Focal adhesion kinase 1 (Homo sapiens) (UniProt Q05397); test: small-molecule microarray binders of FAK, primary screen, biochemical, 635/667 nm fluorescence, BSA, DTT (AID 1130); conditions: PTK2 binding, 635 nm fluorescence, higher = more signal;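 also: composite of spot emission at 667 nm and signal to noise over triplicate slides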
Chain of Focal adhesion kinase 1 (Homo sapiens) (Q05397 whole entry, looked up): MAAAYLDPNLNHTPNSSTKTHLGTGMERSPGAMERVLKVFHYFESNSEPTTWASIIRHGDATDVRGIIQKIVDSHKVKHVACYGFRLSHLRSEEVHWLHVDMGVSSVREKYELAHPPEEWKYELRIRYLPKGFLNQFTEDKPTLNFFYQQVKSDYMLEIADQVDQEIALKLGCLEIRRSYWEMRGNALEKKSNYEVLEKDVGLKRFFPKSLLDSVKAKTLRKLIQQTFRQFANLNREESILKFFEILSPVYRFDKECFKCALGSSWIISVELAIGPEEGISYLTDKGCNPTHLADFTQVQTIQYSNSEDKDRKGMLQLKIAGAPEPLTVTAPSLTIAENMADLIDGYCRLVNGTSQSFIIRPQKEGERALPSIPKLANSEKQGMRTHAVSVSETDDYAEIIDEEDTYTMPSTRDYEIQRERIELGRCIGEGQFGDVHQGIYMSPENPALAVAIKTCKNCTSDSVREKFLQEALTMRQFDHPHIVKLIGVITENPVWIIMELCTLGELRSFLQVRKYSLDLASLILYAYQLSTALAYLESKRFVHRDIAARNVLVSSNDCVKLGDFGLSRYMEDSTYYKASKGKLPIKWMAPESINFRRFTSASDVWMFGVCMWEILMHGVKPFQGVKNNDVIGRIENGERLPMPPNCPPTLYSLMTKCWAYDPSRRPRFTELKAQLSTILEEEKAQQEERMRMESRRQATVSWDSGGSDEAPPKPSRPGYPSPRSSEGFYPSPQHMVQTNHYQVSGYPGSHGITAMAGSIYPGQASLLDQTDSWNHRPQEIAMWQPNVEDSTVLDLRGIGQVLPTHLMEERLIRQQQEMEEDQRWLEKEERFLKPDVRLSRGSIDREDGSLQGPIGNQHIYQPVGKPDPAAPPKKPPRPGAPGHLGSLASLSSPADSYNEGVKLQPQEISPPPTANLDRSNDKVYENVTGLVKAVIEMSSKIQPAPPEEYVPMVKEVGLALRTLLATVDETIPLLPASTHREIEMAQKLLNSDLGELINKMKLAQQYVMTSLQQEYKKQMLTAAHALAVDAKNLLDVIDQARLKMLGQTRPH

[4] = test system: Fibrinogen (Alexa647-labelled); test: fibrinogen binders on compound microarrays, profiling panel, artefact control for SMM control-protein annotation, biochemical, small-molecule microarray, 635/667 nm fluorescence (AID 1131); conditions: fibrinogen-A647 binding fluorescence, higher = more signal;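 also: z-score merges 667 nm fluorescence with per-spot signal-to-noise over triplicate slides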
[5] = target: Follistatin (Homo sapiens) (UniProt P19883); test: follistatin binders on small-molecule microarrays, primary screen, biochemical, small-molecule microarray, 635/667 nm fluorescence (AID 1132); conditions: FST binding, 635 nm fluorescence, higher = more signal
Chain of Follistatin (Homo sapiens) (P19883 whole entry, looked up): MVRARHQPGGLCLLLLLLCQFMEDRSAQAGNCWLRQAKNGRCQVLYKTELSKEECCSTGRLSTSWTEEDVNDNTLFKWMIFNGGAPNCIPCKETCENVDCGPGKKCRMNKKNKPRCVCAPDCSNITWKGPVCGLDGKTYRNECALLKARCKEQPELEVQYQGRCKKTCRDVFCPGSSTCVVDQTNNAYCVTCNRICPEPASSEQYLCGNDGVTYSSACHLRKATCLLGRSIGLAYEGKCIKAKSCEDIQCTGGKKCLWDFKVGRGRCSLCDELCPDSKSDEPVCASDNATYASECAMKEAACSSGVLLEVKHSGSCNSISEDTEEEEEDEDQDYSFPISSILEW

[6] = target: Fibroblast growth factor 2 (Homo sapiens) (UniProt P09038); test: FGF2 binders on small-molecule microarrays, primary screen, biochemical, small-molecule microarray, 635/667 nm fluorescence (AID 1133); conditions: small-molecule microarray binding, FGF2, fluorescence 635/667; higher = more signal
Chain of Fibroblast growth factor 2 (Homo sapiens) (P09038 whole entry, looked up): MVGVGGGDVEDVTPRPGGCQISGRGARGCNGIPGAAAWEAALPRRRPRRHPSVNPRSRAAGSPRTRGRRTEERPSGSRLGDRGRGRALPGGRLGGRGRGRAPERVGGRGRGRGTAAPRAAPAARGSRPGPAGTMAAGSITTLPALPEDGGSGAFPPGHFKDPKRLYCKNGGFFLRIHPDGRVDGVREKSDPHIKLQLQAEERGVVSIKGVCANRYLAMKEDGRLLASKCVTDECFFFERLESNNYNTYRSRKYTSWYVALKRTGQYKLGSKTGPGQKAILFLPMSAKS

[7] = mitochondrial membrane potential change in A549 cells, profiling panel, cell-based, JC-1 fluorescence, basal, 24 h, 100 nL (AID 1138); conditions: higher = more signal;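 also: A549 lung adenocarcinoma cells under basal conditions with no added stimulus; test concentration not given here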
[8] = test system: Lefty1; test: Lefty1 binders on small-molecule microarrays, primary screen, biochemical, small-molecule microarray, 635/667 nm fluorescence (AID 1139); conditions: small-molecule microarray binding, fluorescence 635/667; higher = more signal
[9] = test system: wheat germ agglutinin (Triticum aestivum), Alexa647-labelled; test: wheat germ agglutinin binders on compound microarrays, profiling panel, artefact control for SMM control-protein annotation, biochemical, small-molecule microarray, 635/667 nm fluorescence (AID 1140); conditions: WGA-A647 binding, 635 nm fluorescence, higher = more signal;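 also: score merges 667 nm feature emission with signal to noise over triplicate slides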
[10] = target: Luciferin 4-monooxygenase (Photinus pyralis) (UniProt P08659); test: firefly luciferase enzyme inhibitors, primary screen, biochemical, luminescence, purified enzyme, 2006 set (AID 1141); conditions: SteadyGlo luminescence, 30 min, higher = more signal, called active from +8 up or from −8 down;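 also: cell-free assay with purified firefly luciferase at 100 ng per well in PBS; test concentration not given here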
Chain of Luciferin 4-monooxygenase (Photinus pyralis) (P08659 whole entry, looked up): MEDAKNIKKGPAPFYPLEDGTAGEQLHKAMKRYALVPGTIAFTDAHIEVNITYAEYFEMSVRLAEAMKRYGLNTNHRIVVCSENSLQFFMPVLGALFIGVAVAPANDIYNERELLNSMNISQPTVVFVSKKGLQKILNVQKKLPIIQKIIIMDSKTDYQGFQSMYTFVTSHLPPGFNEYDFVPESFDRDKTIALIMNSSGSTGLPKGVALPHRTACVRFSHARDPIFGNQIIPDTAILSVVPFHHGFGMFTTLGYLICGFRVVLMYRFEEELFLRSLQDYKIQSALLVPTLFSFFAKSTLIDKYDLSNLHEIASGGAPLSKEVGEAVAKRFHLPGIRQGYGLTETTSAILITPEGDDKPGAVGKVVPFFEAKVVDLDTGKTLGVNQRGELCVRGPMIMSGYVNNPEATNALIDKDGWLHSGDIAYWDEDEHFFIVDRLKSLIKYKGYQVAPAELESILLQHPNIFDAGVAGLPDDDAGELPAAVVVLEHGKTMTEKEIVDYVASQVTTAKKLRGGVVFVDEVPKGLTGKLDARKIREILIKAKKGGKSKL

[11] = test system: Wnt5a (protein binding on small-molecule microarray); test: Wnt5a binders on small-molecule microarray, primary screen, biophysical, 635/667 nm fluorescence (AID 1142); conditions: 635 nm fluorescence, higher = more signal;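 also: fluorescence read at 667 nm with signal to noise per printed feature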
[12] = cell viability in Huh7 cells, primary screen, cytotoxicity control for HCV replication inhibitor project, CellTiter-Glo luminescence, basal, 48 h (AID 1143); conditions: Huh7 HCV replicon, higher = more signal, called active from +8 up or from −8 down;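 also: Huh7 hepatoma cells carrying a hepatitis C replication reporter with no stimulus; test concentration not given here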
[13] = P. aeruginosa biofilm formation inhibitors, primary screen, PAO1 strain, BacTiter-Glo luminescence, LB-PBS (AID 1144); conditions: 12 h, higher = more signal
[14] = CREB reporter modulators without forskolin, primary screen, cell-based, PC12, CRE-LacZ reporter, unstimulated (AID 1145); conditions: no forskolin, luminescence, 4.5 h, higher = more signal, called active from +8 up or from −8 down
[15] = CREB reporter modulators under forskolin, primary screen, cell-based, PC12, CRE-LacZ reporter, forskolin-stimulated (AID 1146); conditions: luminescence, 4.5 h, higher = more signal, called active from +8 up or from −8 down;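 also: PC12 cells with 6xCRE LacZ reporter stimulated by forskolin 10 µM; beta-galactosidase reporter signal reflecting CREB driven transcription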
[16] = target: Streptavidin (Streptomyces avidinii) (UniProt P22629); test: streptavidin binders on small-molecule microarray, primary screen, artefact control for SMM compound annotation, biophysical, 635/667 nm fluorescence (AID 1147); conditions: streptavidin binding, higher = more signal;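 also: signal reflects streptavidin binding to arrayed compounds as a control protein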
Chain of Streptavidin (Streptomyces avidinii) (P22629 whole entry, looked up): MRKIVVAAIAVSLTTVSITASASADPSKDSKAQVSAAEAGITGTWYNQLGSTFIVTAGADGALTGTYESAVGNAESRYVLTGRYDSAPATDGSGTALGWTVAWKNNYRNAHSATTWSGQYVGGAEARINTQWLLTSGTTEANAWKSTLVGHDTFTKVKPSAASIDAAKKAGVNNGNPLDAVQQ

[17] = small-molecule binders of probe aInhba, primary screen, biochemical, small-molecule microarray, 635/667 nm fluorescence (AID 1148); conditions: higher = more signal;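 also: score merges 667nm spot fluorescence with signal-to-noise for antibody binding to printed compounds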
[18] = target: Torsin-1A (Homo sapiens) (UniProt O14656); test: torsin A binders from cell lysate, primary screen, small-molecule microarray, wild-type, 635/667 nm (AID 1149); conditions: COS7 hTOR1A-WT lysate, 635 nm fluorescence, higher = more signal
Chain of Torsin-1A (Homo sapiens) (O14656 whole entry, looked up): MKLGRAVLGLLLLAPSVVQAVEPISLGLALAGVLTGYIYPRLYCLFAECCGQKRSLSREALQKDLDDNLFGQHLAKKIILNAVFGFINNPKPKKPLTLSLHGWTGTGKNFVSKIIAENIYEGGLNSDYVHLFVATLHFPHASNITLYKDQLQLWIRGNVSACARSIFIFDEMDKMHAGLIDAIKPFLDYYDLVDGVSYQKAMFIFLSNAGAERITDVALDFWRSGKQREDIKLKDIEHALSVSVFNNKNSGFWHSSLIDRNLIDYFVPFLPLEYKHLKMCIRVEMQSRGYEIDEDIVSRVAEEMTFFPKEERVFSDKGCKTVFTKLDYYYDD

[19] = target: Torsin-1A (Homo sapiens) (UniProt O14656); test: small-molecule binders of mutant TOR1A in lysate, primary screen, cell lysate, small-molecule microarray, COS7 lysate, 635/667 nm fluorescence (AID 1150); conditions: COS7 hTOR1A mutant lysate, 635 nm fluorescence, higher = more signal;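 also: score pools 667 nm emission and signal to noise measuring lysate protein binding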
[20] = test system: Sonic hedgehog protein (Shh); test: small-molecule binders of Shh protein, primary screen, biochemical, small-molecule microarray, 635/667 nm fluorescence (AID 1151); conditions: small-molecule microarray binding, 635 nm fluorescence; higher = more signal;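 also: Shh protein binding to compounds spotted on small-molecule microarray slides; score combines spot fluorescence intensity with signal-to-noise across triplicate slides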

SMILES	composite z-score [1]	composite z-score [2]	composite z-score [3]	composite z-score [4]	composite z-score [5]	composite z-score [6]	z-score [7]	composite z-score [8]	composite z-score [9]	z-score [10]	composite z-score [11]	z-score [12]	z-score [13]	z-score [14]	z-score [15]	composite z-score [16]	composite z-score [17]	composite z-score [18]	composite z-score [19]	composite z-score [20]
Cc1c(NC(=O)/C(C#N)=C/C=C/c2ccccc2)c(=O)n(-c2ccccc2)n1C	0.378	0.466	-0.358	0.68	0.58	0.366	-0.158	0.451	0.343	-5.86 (inactive)	0.17	-0.328 (inactive)	0.374 (inactive)	-0.967 (inactive)	-0.733 (inactive)	0.783	0.0018	0.172	0.426	0.522
Cc1ccc(N2C(=O)c3ccccc3[C@@H](C(=O)NC(C)C)[C@@H]2c2ccc(CO)cc2)nc1	0.621	0.708	-0.291	-0.756	0.931	1.55	-1.05	-0.362	0.692	1.25 (inactive)	0.635	-2.73 (inactive)	-1.83 (inactive)	0.351 (inactive)	0.807 (inactive)	-0.896	-0.104	-1.73	2.08	-0.473
O=C1O[C@@H](c2ccccc2)[C@@H](c2ccccc2)N2[C@@H](c3ccc(O)cc3)[C@]3(C(=O)Nc4ccc(C#CCCO)cc43)[C@@H](C(=O)O)[C@H]12	2.29	0.18	0.894	0.925	1.2	-0.196	0.889	-0.22	1.34	-1.18 (inactive)	0.13	0.457 (inactive)	-0.682 (inactive)	0.0921 (inactive)	-0.31 (inactive)	1.47	1.47	0.0458	-0.0978	-0.3
CN(C)CCCCCCNC(=O)[C@@H]1C[C@@H]2C(=O)N[C@@H](Cc3ccccc3)C(=O)N2[C@@H]1c1cccc(OCCO)c1	2.13	1.05	1.81	0.105	0.699	0.886	-0.37	0.729	0.346	-0.0196 (inactive)	0.154	0.59 (inactive)	0.0305 (inactive)	-0.122 (inactive)	-1.29 (inactive)	0.0978	-0.0209	1.15	0.885	1.28
[N-]=[N+]=NCc1ccccc1[C@H]1OC(c2ccc(OCCCO)cc2)=N[C@@]1(Cc1ccccc1)C(=O)NCC(O)CO (stereo not given in full)	1.86	1.25	1.08	0.726	0.474	-0.0723	1.2	-0.994	0.486	0.142 (inactive)	0.11	-2.11 (inactive)	-0.737 (inactive)	0.96 (inactive)	0.452 (inactive)	0.496	0.296	0.379	0.894	-0.76
CN(C)CCCCCCNC(=O)[C@@H]1C[C@@H]2C(=O)NCC(=O)N2[C@@H]1c1cccc(OCCO)c1	2.96	1.28	0.446	0.232	1.34	0.826	0.295	1.36	-0.0165	-0.791 (inactive)	1.21	0.105 (inactive)	-0.418 (inactive)	-0.549 (inactive)	-0.832 (inactive)	0.312	0.105	1.14	2.07	1.64
COc1ccccc1CN1C(=O)c2ccccc2[C@](Cc2ccccc2I)(C(=O)NCc2ccccc2)[C@@H]1c1ccc(CO)cc1	-0.0448	0.406	-0.2	0.414	-0.526	-0.243	0.109	-0.88	0.687	0.0375 (inactive)	0.0733	-0.553 (inactive)	0.166 (inactive)	-0.412 (inactive)	-0.0005 (inactive)	-0.476	0.0627	0.999	2.06	-0.197
COCCn1c(C(=O)N2CCCC2)cc2c1C[C@H]1CN(C(=O)c3ccccc3)[C@@](Cc3ccc(OC)cc3)(C(=O)OC)[C@@H]21	2.34	1.02	1.89	0.632	0.417	-0.552	0.766	-0.0277	1.06	0.438 (inactive)	0.644	-1.54 (inactive)	-0.2 (inactive)	-0.751 (inactive)	0.699 (inactive)	2.01	0.739	-0.141	1.29	-0.89
O=C1OCC=C[C@H]2OC34C=CCN(c5ccc(Cl)cc5)C(=O)[C@H]3N(CCCO)C(=O)[C@@H]4[C@@H]12 (stereo not given in full)	-0.562	-0.799	0.29	-1.02	-0.706	-0.708	-0.353	-0.672	-0.748	-0.429 (inactive)	-0.329	-2.14 (inactive)	-0.288 (inactive)	1.28 (inactive)	0.245 (inactive)	-1.47	-0.15	0.626	-2.06	-0.629
C=CCC(OC(C)=O)[C@@H]1[C@@H](N(Cc2cc3ccccc3o2)C(=O)c2cccc3ccccc23)c2cc(OCCCO)ccc2N1C(=O)Cc1ccc(OC)cc1 (stereo not given in full)	0.305	-0.328	-0.109	0.412	1.02	0.78	-0.529	0.339	0.637	0.48 (inactive)	0.235	-1.1 (inactive)	0.0686 (inactive)	0.279 (inactive)	0.496 (inactive)	-0.0552	-0.0804	0.175	0.138	1.16
